Read-out in test [1]: Human Leukocyte Antigen - DR isotype (HLADR), HLA-DRA (gene 3122)
The test can be described thus: BSK_BE3C_HLADR: BioMAP Diversity Plus: BE3C Assay for Human Leukocyte Antigen - DR isotype (HLADR) Biomarker Activity (AID 2283032). The following applies: primary human bronchial epithelial cells; actives raise or lower the signal. The procedure, abridged: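 BioMAP BE3C format: human bronchial epithelium, 24 h compound treatment, ELISA detection of HLA-DR, with bidirectional analysis relative to DMSO.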

Read-out in test [2]: Vascular cell adhesion molecule 1 (VCAM1), VCAM1 (gene 7412)
In words: BSK_4H_VCAM1: BioMAP Diversity Plus: 4H Assay for Vascular cell adhesion molecule 1 (VCAM1) Biomarker Activity (AID 2283033).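 For outcome: cell-surface VCAM-1 protein measured by ELISA.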 As to conditions: primary human endothelial cells (HUVEC); actives raise or lower the signal. The procedure, abridged:
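In this human endothelial (HUVEC) system, biomarker ELISA was run 24 h after compound addition, and total protein in parallel wells was assessed by SRB at 560 nm; DMSO served as negative control.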

Read-out in test [3]: Interferon-gamma inducible Protein 10 (IP10), CXCL10 (gene 3627)
In words: BSK_BE3C_IP10: BioMAP Diversity Plus: BE3C Assay for Interferon-gamma inducible Protein 10 (IP10) Biomarker Activity (AID 2283034). As to conditions: primary human bronchial epithelial cells; actives raise or lower the signal. The method in brief: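 BE3C cells (human bronchial epithelial, primary); 24 h exposure; ELISA for IP-10; DMSO-referenced bidirectional fit.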

Read-out in test [4]: Monokine induced gamma interferon (MIG), CXCL9 (gene 4283)
The test can be described thus: BSK_BE3C_MIG: BioMAP Diversity Plus: BE3C Assay for Monokine induced gamma interferon (MIG) Biomarker Activity (AID 2283035).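 For outcome: MIG protein measured by ELISA in BE3C cultures after 24 h of dosing.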 As to conditions: primary human bronchial epithelial cells; actives raise or lower the signal. The procedure, abridged: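 ELISA quantified MIG after 24 h exposure of primary bronchial epithelial cultures, analysed in both directions relative to DMSO. Cytotoxicity tracked in parallel cultures by sulforhodamine B staining.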

Read-out in test [5]: Transforming growth factor beta 1 (TGFb1), TGFB1 (gene 7040)
In words: BSK_BE3C_TGFb1: BioMAP Diversity Plus: BE3C Assay for Transforming growth factor beta 1 (TGFb1) Biomarker Activity (AID 2283036;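 for outcome: TGF-b1 protein level measured by ELISA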). As to conditions: primary human bronchial epithelial cells; actives raise or lower the signal. The method in brief:
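TGF-b1 measured via ELISA, 24 h after chemical dosing of human bronchial epithelial cells (BE3C). Overt cytotoxicity assessed in parallel by SRB (0.1%, TCA-fixed, 560 nm); analysis bidirectional relative to DMSO.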

Read-out in test [6]: Plasminogen activator inhibitor-1 (PAI1), SERPINE1 (gene 5054)
The test can be described thus: BSK_BE3C_PAI1: BioMAP Diversity Plus: BE3C Assay for Plasminogen activator inhibitor-1 (PAI1) Biomarker Activity (AID 2283037). As to conditions: primary human bronchial epithelial cells; actives raise or lower the signal. The method in brief:
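In this multiplexed primary-cell system, bronchial epithelial cells receive test chemical and are sampled at 24 h. PAI-1 is read by ELISA, with DMSO serving as negative control for bidirectional fitting.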

Read-out in test [7]: urokinase plasminogen activator (uPA), PLAU (gene 5328)
In words: BSK_BE3C_uPA: BioMAP Diversity Plus: BE3C Assay for urokinase plasminogen activator (uPA) Biomarker Activity (AID 2283038).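 For outcome: uPA protein level quantified by ELISA in cell cultures; uPA read one day after compound addition.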 As to conditions: primary human bronchial epithelial cells; actives raise or lower the signal. The method in brief:
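Measured by ELISA: uPA from human primary bronchial epithelial cells 24 h after chemical treatment. Values derive from bidirectional curve fitting with DMSO serving as negative control. Total protein by SRB staining in parallel wells flagged overt cytotoxicity.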

Read-out in test [8]: Urokinase-type plasminogen activator receptor (uPAR), PLAUR (gene 5329)
In words: BSK_BE3C_uPAR: BioMAP Diversity Plus: BE3C Assay for Urokinase-type plasminogen activator receptor (uPAR) Biomarker Activity (AID 2283039).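 For outcome: uPAR protein level measured by ELISA on the cells; cells exposed to compound for one day before measurement.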 The following applies: primary human bronchial epithelial cells; actives raise or lower the signal. The procedure, abridged:
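Chemically treated human bronchial epithelial cells (lung primary) are assayed for uPAR by ELISA after 24 h, with data fitted in both directions using DMSO as negative control.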

Read-out in test [9]: Interleukin-6 (IL6), IL6 (gene 3569)
The test can be described thus: BSK_CASM3C_IL6: BioMAP Diversity Plus: CASM3C Assay for Interleukin-6 (IL6) Biomarker Activity for (AID 2283040). The following applies: primary human coronary artery smooth muscle cells; actives raise or lower the signal.

Read-out in test [10]: Tissue plasminogen activator (tPA), PLAT (gene 5327)
In words: BSK_BE3C_tPA: BioMAP Diversity Plus: BE3C Assay for Tissue plasminogen activator (tPA) Biomarker Activity (AID 2283041).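 For outcome: tPA level quantified by ELISA one day after compound addition.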 The following applies: primary human bronchial epithelial cells; actives raise or lower the signal. The procedure, abridged: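 Using human lung primary bronchial epithelial cells, tPA was measured by ELISA 24 h after dosing; data fitted relative to DMSO.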

Read-out in test [11]: Interleukin-8 (IL8), CXCL8 (gene 3576)
The test can be described thus: BSK_CASM3C_IL8: BioMAP Diversity Plus: CASM3C Assay for Interleukin-8 (IL8) Biomarker Activity (AID 2283042).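 Note: IL-8 protein level quantified by ELISA.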 As to conditions: primary human coronary artery smooth muscle cells; actives raise or lower the signal.

Read-out in test [12]: Human Leukocyte Antigen - DR isotype (HLADR), HLA-DRA (gene 3122)
In words: BSK_CASM3C_HLADR: BioMAP Diversity Plus: CASM3C Assay for Human Leukocyte Antigen - DR isotype (HLADR) Biomarker Activity (AID 2283043).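 Note: cell-surface HLA-DR protein level quantified by ELISA.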 As to conditions: primary human coronary artery smooth muscle cells; actives raise or lower the signal.

Read-out in test [13]: Macrophage colony-stimulating factor (MCSF), CSF1 (gene 1435)
In words: BSK_CASM3C_MCSF: BioMAP Diversity Plus: CASM3C Assay for Macrophage colony-stimulating factor (MCSF) Biomarker Activity (AID 2283044).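 Note: M-CSF protein amount quantified by ELISA after 24 h exposure.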 The following applies: primary human coronary artery smooth muscle cells; actives raise or lower the signal.

Read-out in test [14]: Low-density lipoprotein receptor (LDLR), LDLR (gene 3949)
The test can be described thus: BSK_CASM3C_LDLR: BioMAP Diversity Plus: CASM3C Assay for Low-density lipoprotein receptor (LDLR) Biomarker Activity (AID 2283045).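 Note: LDLR protein level on the cell surface quantified by ELISA.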 As to conditions: primary human coronary artery smooth muscle cells; actives raise or lower the signal.

Read-out in test [15]: Monocyte Chemoattractant Protein-1 (MCP1), CCL2 (gene 6347)
The test can be described thus: BSK_CASM3C_MCP1: BioMAP Diversity Plus: CASM3C Assay for Monocyte Chemoattractant Protein-1 (MCP1) Biomarker Activity (AID 2283046).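 Note: MCP-1 level quantified by ELISA 24 h after dosing.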 As to conditions: primary human coronary artery smooth muscle cells; actives raise or lower the signal.

The nature of test [16]: BSK_CASM3C_Proliferation: Cell Proliferation Assessment in the BioMAP Diversity Plus: CASM3C Assay (AID 2283047).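 Note: sulforhodamine B total protein stain as relative cell number at 560 nm; sub-confluent cells exposed 48 h before staining; fitted both ways against DMSO so gain or loss of cell number.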 As to conditions: primary human coronary artery smooth muscle cells.
Read-out in test [17]: Monokine induced gamma interferon (MIG), CXCL9 (gene 4283)
In words: BSK_CASM3C_MIG: BioMAP Diversity Plus: CASM3C Assay for Monokine induced gamma interferon (MIG) Biomarker Activity (AID 2283048).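 Note: MIG protein level measured by ELISA.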 As to conditions: primary human coronary artery smooth muscle cells; actives raise or lower the signal.

Read-out in test [18]: serum amyloid A (SAA), SAA1 (gene 6288)
The test can be described thus: BSK_CASM3C_SAA: BioMAP Diversity Plus: CASM3C Assay for serum amyloid A (SAA) Biomarker Activity (AID 2283049).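 Note: SAA protein level quantified by ELISA.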 The following applies: primary human coronary artery smooth muscle cells; actives raise or lower the signal.

Test [19] can be described thus: BSK_CASM3C_SRB: Viability Assessment in the BioMAP Diversity Plus: CASM3C Assay (AID 2283050).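 Note: total protein by SRB staining as cytotoxicity measure in parallel cultures.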 The following applies: primary human coronary artery smooth muscle cells.
Read-out in test [20]: Thrombomodulin, THBD (gene 7056)
In words: BSK_CASM3C_Thrombomodulin: BioMAP Diversity Plus: CASM3C Assay for Thrombomodulin Biomarker Activity (AID 2283051).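 Note: thrombomodulin protein level measured by ELISA 24 h after dosing.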 As to conditions: primary human coronary artery smooth muscle cells; actives raise or lower the signal.

Some structures have more than one record in an assay (separate samples or runs), and their calls can disagree. Activity calls are given as the source filed them. Rule for the calls: active = hit-call score of the fitted dose curve at least 0.9, where 1 is the maximum; inactive = score below 0.9.

What is called AC50 is the midpoint of the concentration-response curve, whichever way the signal moves.

In the case of `OCCC(F)(F)C(F)(F)C(F)(F)C(F)(F)C(F)(F)C(F)(F)F`, the outcome in [1], in [2], in [3], in test [4], in [5] and in [6] was inactive. The outcome in test [7], in test [8], in test [9], in test [10], in test [11] and in test [12] was inactive. For the same molecule, the result in test [13], in [14], in test [15], in test [16], in test [17] and in test [18] was inactive. In addition, the result in test [19] and in test [20] was inactive. Also, the AC50 in [16] was 44.3 µM (active).
As for `CCCOC(=O)c1ccc(O)cc1`, the outcome in [1], in test [2], in test [3], in test [4], in test [5] and in [6] was inactive. In addition, the outcome in test [7], in test [8], in test [9], in [10], in [11] and in [12] was inactive. Also, the result in test [13], in test [14], in test [15], in [16], in test [17] and in test [18] was inactive. Also, the result in test [19] and in test [20] was inactive.
Consider `CCCCC(CC)COC(=O)CCCCC(=O)OCc1ccccc1` (stereo not given), for which the outcome in test [1], in [2], in test [3], in [4], in [5] and in test [6] was inactive. Besides, the result in test [7], in [8], in [9], in [10], in test [11] and in test [12] was inactive. In addition, the outcome in test [13], in [14], in test [15], in test [16], in test [17] and in test [18] was inactive. Further, the outcome in test [19] and in [20] was inactive.
Consider `O=[N+]([O-])c1ccc(O)cc1`, for which the outcome in [1], in test [2], in test [3], in [4], in test [5] and in test [6] was inactive. Moreover, the outcome in [7], in test [8], in [9], in test [10], in test [11] and in test [12] was inactive. For the same molecule, the result in test [13], in test [14], in [15], in test [16], in test [17] and in [18] was inactive. For the same molecule, the outcome in test [19] and in test [20] was inactive.
Consider `CN(C)C=O`, for which the outcome in test [1], in test [2], in test [3], in test [4], in test [5] and in test [6] was inactive. For the same molecule, the result in [7], in test [8], in [9], in [10], in test [11] and in [12] was inactive. The result in [13], in [14], in test [15], in test [16], in [17] and in test [18] was inactive. In addition, the outcome in test [19] and in test [20] was inactive.
`Cc1cc(CCN2CCN(c3nsc4ccccc34)CC2)cc2c1NC(=O)CC2(C)C`: the AC50 in test [1] is 28.9 µM (active); in test [2], 22.3 µM (active); in [3], 30.4 µM (active); in [4] it was 34.4 µM (active); in test [5] it was 27.2 µM (active); in [6] it was 32.6 µM (active). Further, the AC50 was 31.3 µM (active) in test [7]; 31.2 µM (active) in [8]; 25.8 µM (active) in [10]; 35.4 µM (active) in test [11]; 28.5 µM (active) in test [12]; 36.1 µM (active) in test [13]. Besides, the AC50 in test [14] was 33.4 µM (active); in [15], 37.1 µM (active); in [16], 29.8 µM (active); in test [17] it was 37.1 µM (active); in test [18], 31.5 µM (active); in [19], 36.5 µM (active). In test [20], the AC50 was 33.9 µM (active).
